Results on 3 sequences are retold here after PMC11006913.

Assay in all cases: PBM; 200 nM protein, PBS
What all share (settings): dsDNA, one strand shown

Test [1] concerns the target HOXB9 (Homo sapiens, UniProt P17482 171-250, T197M).
Test [2] concerns the target HOXA4 (Homo sapiens, UniProt Q00056 201-287, W262R).
In test [3] the target is HOXC9 (Homo sapiens, UniProt P31274 178-260, K195R).
In test [4] the target is T1, VENTX (Homo sapiens, UniProt O95231 78-163).
T1 sequence: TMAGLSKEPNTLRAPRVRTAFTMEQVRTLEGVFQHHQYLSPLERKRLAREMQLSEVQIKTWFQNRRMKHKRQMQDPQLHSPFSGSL

Test [5] concerns the target HOXA7 (Homo sapiens, UniProt P31268 116-202).
For test [6], the target named is HOXC10 (Homo sapiens, UniProt Q9NYD6 254-340).
The target of test [7] is HOXB6 (Homo sapiens, UniProt P17509 132-218, K202E).
Test [8] has as its target HOXB9 (Homo sapiens, UniProt P17482 171-250).
In test [9] the target is HOXC9 (Homo sapiens, UniProt P31274 178-260).
In test [10] the target is HOXC9 (Homo sapiens, UniProt P31274 178-260, R193K).
Test [11] addresses HOXA4 (Homo sapiens, UniProt Q00056 201-287).
Test [12] has as its target HOXC10 (Homo sapiens, UniProt Q9NYD6 254-340, K271E).
Test [13] has as its target VAX1 (Homo sapiens, UniProt Q5SQQ9 86-172).
Test [14] addresses HOXB9 (Homo sapiens, UniProt P17482 171-250, R186Q).
Test [15] has as its target HOXC9 (Homo sapiens, UniProt P31274 178-260, R222W).
In test [16] the target is T2, PAX4 (Homo sapiens, UniProt O43316 9-242, R227W).
T2 sequence: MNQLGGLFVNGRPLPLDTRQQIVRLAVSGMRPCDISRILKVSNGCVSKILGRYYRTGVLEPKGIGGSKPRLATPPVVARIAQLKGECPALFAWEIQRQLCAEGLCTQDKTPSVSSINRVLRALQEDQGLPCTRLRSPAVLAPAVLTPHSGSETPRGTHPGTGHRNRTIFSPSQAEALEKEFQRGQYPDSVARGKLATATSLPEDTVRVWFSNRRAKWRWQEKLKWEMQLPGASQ

The target of test [17] is HOXA2 (Homo sapiens, UniProt O43364 129-215, Y150S).
Test [18] addresses HOXA7 (Homo sapiens, UniProt P31268 116-202, W177C).
Test [19] addresses HOXA2 (Homo sapiens, UniProt O43364 129-215).
Test [20] addresses HOXB6 (Homo sapiens, UniProt P17509 132-218).

HOXC9 (Homo sapiens, UniProt P31274 178-260, K195R), sequence (P31274 178-260 K195R): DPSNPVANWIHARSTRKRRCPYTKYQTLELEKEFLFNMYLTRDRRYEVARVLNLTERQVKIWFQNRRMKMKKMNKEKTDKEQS
HOXB6 (Homo sapiens, UniProt P17509 132-218), sequence (P17509 132-218): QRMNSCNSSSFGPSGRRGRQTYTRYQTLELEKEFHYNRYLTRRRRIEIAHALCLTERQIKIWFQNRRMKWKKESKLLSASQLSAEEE
HOXA7 (Homo sapiens, UniProt P31268 116-202, W177C), sequence (P31268 116-202 W177C): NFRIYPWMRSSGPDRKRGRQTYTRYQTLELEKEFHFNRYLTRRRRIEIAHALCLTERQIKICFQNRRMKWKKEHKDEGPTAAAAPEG
HOXA2 (Homo sapiens, UniProt O43364 129-215, Y150S), sequence (O43364 129-215 Y150S): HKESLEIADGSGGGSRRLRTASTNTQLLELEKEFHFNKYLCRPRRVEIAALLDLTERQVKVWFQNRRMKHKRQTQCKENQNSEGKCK
HOXA4 (Homo sapiens, UniProt Q00056 201-287), sequence (Q00056 201-287): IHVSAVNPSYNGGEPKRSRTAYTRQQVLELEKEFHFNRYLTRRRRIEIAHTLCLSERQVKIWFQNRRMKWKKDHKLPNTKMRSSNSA
HOXC9 (Homo sapiens, UniProt P31274 178-260, R193K), sequence (P31274 178-260 R193K): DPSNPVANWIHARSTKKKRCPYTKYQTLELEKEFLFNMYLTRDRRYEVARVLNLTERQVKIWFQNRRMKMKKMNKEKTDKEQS
HOXA4 (Homo sapiens, UniProt Q00056 201-287, W262R), sequence (Q00056 201-287 W262R): as the sequence (Q00056 201-287) above, with W62R counted along it
HOXB9 (Homo sapiens, UniProt P17482 171-250, T197M), sequence (P17482 171-250 T197M): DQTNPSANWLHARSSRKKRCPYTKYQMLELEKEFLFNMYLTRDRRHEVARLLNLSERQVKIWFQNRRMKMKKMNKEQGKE
HOXB9 (Homo sapiens, UniProt P17482 171-250, R186Q), sequence (P17482 171-250 R186Q): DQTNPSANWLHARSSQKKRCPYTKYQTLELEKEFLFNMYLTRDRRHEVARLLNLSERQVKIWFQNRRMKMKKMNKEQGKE
HOXC9 (Homo sapiens, UniProt P31274 178-260, R222W), sequence (P31274 178-260 R222W): as the sequence (P31274 178-260 R193K) above, with K16R, R45W counted along it
HOXC10 (Homo sapiens, UniProt Q9NYD6 254-340, K271E), sequence (Q9NYD6 254-340 K271E): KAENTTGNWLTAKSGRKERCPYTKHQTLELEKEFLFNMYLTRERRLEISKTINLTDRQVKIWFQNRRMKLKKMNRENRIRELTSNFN
HOXC10 (Homo sapiens, UniProt Q9NYD6 254-340), sequence (Q9NYD6 254-340): as the sequence (Q9NYD6 254-340 K271E) above, with E18K counted along it
VAX1, sequence (Q5SQQ9 86-172): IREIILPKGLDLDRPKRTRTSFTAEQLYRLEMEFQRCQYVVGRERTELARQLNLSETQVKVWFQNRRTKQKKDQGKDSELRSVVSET
HOXA7 (Homo sapiens, UniProt P31268 116-202), sequence (P31268 116-202): as the sequence (P31268 116-202 W177C) above, with C62W counted along it
HOXB9 (Homo sapiens, UniProt P17482 171-250), sequence (P17482 171-250): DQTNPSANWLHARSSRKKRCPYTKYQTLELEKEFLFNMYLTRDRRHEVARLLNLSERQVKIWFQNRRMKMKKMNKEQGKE
HOXB6 (Homo sapiens, UniProt P17509 132-218, K202E), sequence (P17509 132-218 K202E): as the sequence (P17509 132-218) above, with K71E counted along it
HOXA2 (Homo sapiens, UniProt O43364 129-215), sequence (O43364 129-215): as the sequence (O43364 129-215 Y150S) above, with S22Y counted along it
HOXC9 (Homo sapiens, UniProt P31274 178-260), sequence (P31274 178-260): as the sequence (P31274 178-260 R193K) above, with K16R counted along it

With AATAATTA, the binding signal was 10.3 upbm affinity estimate (log intensity, higher = more binding, comparable within an allelic series) in [1]; 10.9 upbm affinity estimate (log intensity, higher = more binding, comparable within an allelic series) in test [2]; 12.7 upbm affinity estimate (log intensity, higher = more binding, comparable within an allelic series) in test [3]; 12.4 upbm affinity estimate (log intensity, higher = more binding, comparable within an allelic series) in [4]; 11.9 upbm affinity estimate (log intensity, higher = more binding, comparable within an allelic series) in test [5]; 12.2 upbm affinity estimate (log intensity, higher = more binding, comparable within an allelic series) in test [6]. Moreover, the binding signal in [7] is 10.2 upbm affinity estimate (log intensity, higher = more binding, comparable within an allelic series); in test [8], 11.9 upbm affinity estimate (log intensity, higher = more binding, comparable within an allelic series); in test [9], 12.7 upbm affinity estimate (log intensity, higher = more binding, comparable within an allelic series); in [10], 12.6 upbm affinity estimate (log intensity, higher = more binding, comparable within an allelic series); in test [11] it was 14.2 upbm affinity estimate (log intensity, higher = more binding, comparable within an allelic series); in [12] it was 11.9 upbm affinity estimate (log intensity, higher = more binding, comparable within an allelic series). The binding signal in test [13] was 13.3 upbm affinity estimate (log intensity, higher = more binding, comparable within an allelic series); in test [14], 11.6 upbm affinity estimate (log intensity, higher = more binding, comparable within an allelic series); in [15], 11.1 upbm affinity estimate (log intensity, higher = more binding, comparable within an allelic series); in test [16] it was 11.2 upbm affinity estimate (log intensity, higher = more binding, comparable within an allelic series); in test [17] it was 10.9 upbm affinity estimate (log intensity, higher = more binding, comparable within an allelic series); in [18], 9.07 upbm affinity estimate (log intensity, higher = more binding, comparable within an allelic series). Besides, the binding signal in test [19] is 12.9 upbm affinity estimate (log intensity, higher = more binding, comparable within an allelic series); in [20], 12.3 upbm affinity estimate (log intensity, higher = more binding, comparable within an allelic series).

On to AATTAATG, for which the binding signal in [1] is 10.2 upbm affinity estimate (log intensity, higher = more binding, comparable within an allelic series); in test [2], 10.6 upbm affinity estimate (log intensity, higher = more binding, comparable within an allelic series); in test [3], 12.8 upbm affinity estimate (log intensity, higher = more binding, comparable within an allelic series); in test [4] it was 12.5 upbm affinity estimate (log intensity, higher = more binding, comparable within an allelic series); in [5], 11.9 upbm affinity estimate (log intensity, higher = more binding, comparable within an allelic series); in test [6], 12.2 upbm affinity estimate (log intensity, higher = more binding, comparable within an allelic series). Moreover, the binding signal in [7] was 10.1 upbm affinity estimate (log intensity, higher = more binding, comparable within an allelic series); in test [8], 12.1 upbm affinity estimate (log intensity, higher = more binding, comparable within an allelic series); in test [9], 12.8 upbm affinity estimate (log intensity, higher = more binding, comparable within an allelic series); in [10], 12.8 upbm affinity estimate (log intensity, higher = more binding, comparable within an allelic series); in test [11], 14.1 upbm affinity estimate (log intensity, higher = more binding, comparable within an allelic series); in test [12], 12 upbm affinity estimate (log intensity, higher = more binding, comparable within an allelic series). Also, the binding signal in test [13] was 13.1 upbm affinity estimate (log intensity, higher = more binding, comparable within an allelic series); in [14], 11.8 upbm affinity estimate (log intensity, higher = more binding, comparable within an allelic series); in test [15], 11 upbm affinity estimate (log intensity, higher = more binding, comparable within an allelic series); in [16] it was 11.1 upbm affinity estimate (log intensity, higher = more binding, comparable within an allelic series); in [17], 11 upbm affinity estimate (log intensity, higher = more binding, comparable within an allelic series); in [18] it was 8.87 upbm affinity estimate (log intensity, higher = more binding, comparable within an allelic series). Further, the binding signal is 12.5 upbm affinity estimate (log intensity, higher = more binding, comparable within an allelic series) in test [19] and 12.2 upbm affinity estimate (log intensity, higher = more binding, comparable within an allelic series) in [20].

Consider AGTAATTA, for which the binding signal in test [1] is 10.6 upbm affinity estimate (log intensity, higher = more binding, comparable within an allelic series); in [2], 10.9 upbm affinity estimate (log intensity, higher = more binding, comparable within an allelic series); in test [3] it was 13.1 upbm affinity estimate (log intensity, higher = more binding, comparable within an allelic series); in test [4], 13 upbm affinity estimate (log intensity, higher = more binding, comparable within an allelic series); in [5], 12.3 upbm affinity estimate (log intensity, higher = more binding, comparable within an allelic series); in test [6], 12.3 upbm affinity estimate (log intensity, higher = more binding, comparable within an allelic series). Besides, the binding signal in [7] is 10.3 upbm affinity estimate (log intensity, higher = more binding, comparable within an allelic series); in [8], 12.3 upbm affinity estimate (log intensity, higher = more binding, comparable within an allelic series); in test [9], 13 upbm affinity estimate (log intensity, higher = more binding, comparable within an allelic series); in [10], 13 upbm affinity estimate (log intensity, higher = more binding, comparable within an allelic series); in [11], 14.3 upbm affinity estimate (log intensity, higher = more binding, comparable within an allelic series); in [12], 12.5 upbm affinity estimate (log intensity, higher = more binding, comparable within an allelic series). In addition, the binding signal was 13.8 upbm affinity estimate (log intensity, higher = more binding, comparable within an allelic series) in test [13]; 12.1 upbm affinity estimate (log intensity, higher = more binding, comparable within an allelic series) in [14]; 11.1 upbm affinity estimate (log intensity, higher = more binding, comparable within an allelic series) in [15]; 11.1 upbm affinity estimate (log intensity, higher = more binding, comparable within an allelic series) in test [16]; 11.1 upbm affinity estimate (log intensity, higher = more binding, comparable within an allelic series) in test [17]; 8.88 upbm affinity estimate (log intensity, higher = more binding, comparable within an allelic series) in [18]. Also, the binding signal in test [19] was 13.3 upbm affinity estimate (log intensity, higher = more binding, comparable within an allelic series); in [20], 12.7 upbm affinity estimate (log intensity, higher = more binding, comparable within an allelic series).
